The entries come from a sample that favours hits as a whole.
Tb PFK inh: T. brucei PFK enzyme inhibition | O15648 | T. brucei PFK, ADP-Glo luminescence | Potency, µM (highest dose often 57.5 µM), for the others: at the highest dose activity, negative = inhibition, usual class: inhibitors | actives 0.17% (n = 330,000) | AID 485367;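 also: potency is read from the fitted curve at half-maximal effect; 0% = uninhibited 1x PFK enzyme wells and -100% = no-enzyme wells; nearly all actives have a fitted effect of over 60% in size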
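PFK 1.25 nM, F6P 0.5 mM, ATP 0.1 mM, 0.1 M TEA pH 8.0, 5 mM MgCl2, 0.01% Tween20, 0.1% BSA; 45 min RT. ADP-Glo readout. qHTS titration up to 57 uM; curves fitted, compounds curve-classed.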
PI5P4Ka inh: inhibitors of human PI5P4K alpha; P48426; PI5P4Kalpha enzyme, ADP-Glo luminescence, 60 min; stronger effect = lower value; max response, %; actives 1.2% (n = 330,000); AID 652105; active = max response of -50% or lower; inconclusive = between -30% and -50%; inactive = -30% or higher; also: value at the top dose of about 77 µM
Target sequence (P48426 whole entry, looked up): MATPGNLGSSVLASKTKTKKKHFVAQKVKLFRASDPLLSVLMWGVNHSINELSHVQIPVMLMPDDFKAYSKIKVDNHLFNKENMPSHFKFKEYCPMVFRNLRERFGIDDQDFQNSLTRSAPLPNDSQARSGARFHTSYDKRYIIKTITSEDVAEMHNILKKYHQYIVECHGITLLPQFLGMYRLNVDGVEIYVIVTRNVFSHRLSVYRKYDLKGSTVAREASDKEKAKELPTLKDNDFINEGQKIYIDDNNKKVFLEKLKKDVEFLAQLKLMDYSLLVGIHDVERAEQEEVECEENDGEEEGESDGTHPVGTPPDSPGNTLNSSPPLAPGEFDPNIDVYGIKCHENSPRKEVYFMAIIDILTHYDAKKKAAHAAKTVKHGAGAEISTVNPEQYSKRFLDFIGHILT
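Controls without substrate or without enzyme flank wells where PI5P4Kalpha converts substrate using 5 microM ATP (final). Incubation lasts 60 minutes at room temperature; ADP formed is read by ADP-Glo luminescence.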
PI4K2A block: blocks human PI4K2A kinase activity; Q9BTU6; actives 0.13% (n = 420,000); activity change, negative = inhibition, % at 76.9 µM; AID 1346378; purified PI4K2A, ADP-Glo luminescence, 1 h; stronger effect = lower value; in the data active = activity change below about -50%; inconclusive = mostly about -30% to -49%;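 also: -100% = wells without enzyme as full effect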
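In this quantitative HTS, ADP production by PI4K2A was quantified luminescently after 1 h at ambient temperature; 100 microM adenosine served as plate-quality control.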
PGK inhibitor: T. brucei PGK inhibition. P07378. Potency, µM (series often up to 57.5 µM), for the others: at the top dose activity change, negative = inhibition, most hits filed as inhibitors. PGK/GAPDH coupled, Kinase-Glo luminescence, 60 min. AID 602233. actives 0.043% (n = 380,000); also: potency is read from the fitted curve at half-maximal effect; nearly all actives have a fitted effect of over 60% in size
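Recombinant glycosomal PGK reaction used 1,3-bisphosphoglycerate generated in-well by GAPDH (100nM final) in 100mM TEA pH 7.6, 5mM MgCl2, 0.01% Tween-20. After 60 minutes at room temperature, ATP was read by Kinase-Glo Plus luminescence end-point.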
Pin1 inhibitor: human Pin1 inhibition. Pin1 FP peptide displacement, HiFluor488, 10 min. actives 0.009% (n = 390,000). Potency, µM (top dose mostly 115 µM), inactives show at the top dose activity, negative = inhibition, actives largely listed as inhibitors. Q13526; active = well fitted inhibition curve with a large enough effect in the polarisation, with a control signal flat, not every such curve was filed as active; inconclusive = small, poorly fitted or top-dose-only effect, or effect the other way, or a change in a side signal; inactive = no such curve, though single readings can be large or run the other way; the % refers to the polarisation; also: potency is read from the fitted curve at half-maximal effect
Target sequence (Q13526 whole entry, looked up): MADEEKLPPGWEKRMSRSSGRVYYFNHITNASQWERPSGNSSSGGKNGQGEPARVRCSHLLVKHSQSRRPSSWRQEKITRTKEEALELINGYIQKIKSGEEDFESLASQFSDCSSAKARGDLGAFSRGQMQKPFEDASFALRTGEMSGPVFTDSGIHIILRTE
ADP-Glo counter: interferes with ADP-Glo detection without enzyme present; shares compounds with PI5P4Ka inh; Potency, µM (titrated, usually from 76.9 µM), without a hit: top-dose activity change, negative = inhibition, hits mostly inhibitors; ADP-Glo detection counter-screen, luciferase luminescence, no enzyme; AID 743285; 1,100 tested, under 10 active
Active calls of the source: *; i = inactive; ? = inconclusive; / = no result shown. Unless noted, calls follow the shape of the dose curve; as a rule, active = well fitted curve in the direction sought with a large enough effect; inconclusive = small, poorly fitted or top-dose-only effect, or another doubt; inactive = no such curve, though single readings can be large; an effect the other way counts as inactive or inconclusive. Unless noted, % is scaled to controls: 0 for no effect and ±100 for the full control effect.

SMILES | Tb PFK inh | PI5P4Ka inh | PI4K2A block | PGK inhibitor | Pin1 inhibitor | ADP-Glo counter
O=C(CSc1nnc(-c2cccnc2)n1Cc1ccco1)Nc1ccc(F)cc1Cl | / | / | -4 | / | / | /
O=C(Nc1cc(S(=O)(=O)N2CCOCC2)ccc1O)c1ccc(NS(=O)(=O)c2ccc(Cl)s2)cc1 | 1% | -59* | -2 | 7% | -2% | 3%
CC1=NN(c2ccccc2)C(=O)C1 | -2% | 1 | ? | -9% | 3% | /
COc1ccc(OC)c(/C=C2\SC(=S)N(N3CCOCC3)C2=O)c1 | -7% | -8 | -5 | i | 1% | /
CCOc1ccc(NC(=O)c2cc(=O)[nH]c3ccccc23)cc1 | -3% | -51* | -3 | 6% | 5% | -6%
CC(NC(=O)c1ccnn1C)C1CCCO1 (stereo not drawn) | 0% | ? | -5 | / | -7% | 2%
O=C(COC(=O)CCC(=O)c1ccc(F)cc1)NCc1ccc(Cl)cc1 | -7% | -1 | 2 | 13% | 2% | /
Cc1cc(C(=O)Nc2cccc3c2O[C@@H](CN(C)S(C)(=O)=O)[C@H](C)CN([C@@H](C)CO)C3=O)n(C)n1 | -1% | 0 | -3 | -4% | -8% | 2%
COc1ccc(-c2cc(C(F)F)n3ncc(C(=O)n4ccnc4C)c3n2)cc1 | 10% | -26 | -6 | -12% | 8% | 3%
COc1ccc2c(c1)c(=O)oc1c(C)c(OCc3cc(C(=O)O)oc3C)ccc12 | -8% | -68* | -5 | -26% | ? | 1%
Cc1c(P(=S)(c2ccccc2)c2ccccc2)c2ccccc2n1CCc1ccccc1 | / | / | / | / | -3% | /
NC(=O)c1c(NC(=O)c2cc3ccccc3o2)sc2c1CCC2 | 0% | -56* | -6 | i | 60% | -14%
CC(C)(C)[C@H]1C=C(C(=O)N2CCOCC2)O[C@@H](OCc2ccc(CO)cc2)C1 | -5% | 0 | -1 | -5% | 3% | 3%
COc1ccccc1NS(=O)(=O)c1ccc2c(c1)CCC(=O)N2 | / | / | / | / | -6% | /
COc1cccc(NC(=O)CN(C)C(=O)c2cc3c(s2)CCC3)c1 | -6% | -71* | -23 | -12% | / | -3%
C=CS(=O)(=O)N(Cc1nnn(Cc2ccccc2)c1Br)[C@@H](CC(C)C)C(=O)OC | / | / | 4 | / | / | /
Nc1c(C=C2C=CC(=O)C=C2)c(=O)nc2sc(CC(=O)N3CCCCC3)nn12 | 1% | ? | 0 | -12% | 2% | /
Cc1c(C(=O)N2CCN(C(=O)c3ccccc3)CC2)oc2ccc(F)cc12 | 0% | -54* | -7 | i | 1% | 3%
O=C(COC(=O)CCC(=O)c1ccc(Cl)cc1)NCc1ccco1 | ? | -52* | -2 | ? | ? | 0%
O=C(N=Nc1c(O)[nH]c2ccc(F)cc12)c1ccc(NS(=O)(=O)c2cccs2)cc1 | 0% | -15 | 7 | -5% | 3% | /
CCc1nc2sc3ccccc3c(=O)c2c(=O)n1Cc1ccco1 | -3% | -68* | ? | -21% | / | -5%
CCCCNC(=O)C[C@H]1C[C@@]2(C(=O)OC)C(=C[C@H](C3CCCC3)O[C@@H]2C)N(Cc2cccc3ccccc23)C1=O | / | / | -5 | / | / | /
O=c1c2ccccc2nc2sc(NCc3ccc([S+](=O)([O-])c4ccccc4)cc3)nn12 | / | / | / | / | -2% | /
O=C(NCc1ccccc1)C(c1ccccc1F)n1c(=O)c(-c2ccco2)nc2ccccc21 (stereo not drawn) | / | -64* | -22 | / | / | -5%
Cc1cc(NC(=O)CSc2nc3[nH]c(=O)cc(O)c3s2)ccc1Br | -3% | -58* | -1 | -6% | 19% | -5%
SMILES | Tb PFK inh | PI5P4Ka inh | PI4K2A block | PGK inhibitor | Pin1 inhibitor | ADP-Glo counter
O=C(O)c1cccc(-n2cc(-c3cccc(C(F)(F)F)c3)cn2)c1 | 14% | -62* | 3 | -4% | -4% | -4%
CCC(C(=O)Nc1ccccc1N1CCCC1)c1cccc(OC)c1 (stereo not drawn) | / | / | -2 | / | / | /
COC(=O)[C@]12C[C@H](CC(=O)NCc3ccc(OC)c(OC)c3)C(=O)N(Cc3cccc4ccccc34)C1=C[C@H](C(C)(C)C)O[C@@H]2C | / | / | 2 | / | / | /
COc1ccc2c(c1)CCCN2C(=O)C1CCCN(S(=O)(=O)c2ccc(Br)s2)C1 (stereo not drawn) | / | / | -2 | / | / | /
CC(C)C(=O)N1CCN(c2ccccc2NC(=O)c2ccco2)CC1 | -1% | -59* | 413 | -35% | ? | 2%
CC1CCc2c(sc3ncnc(NS(=O)(=O)c4cccs4)c23)C1 (stereo not drawn) | 3% | -55* | -5 | i | -8% | 2%
CCc1ccc(CNC(=O)Cc2ccc(NC(=O)C3=C(C)OCCS3)cc2)cc1 | ? | -63* | -3 | ? | 10% | 5%
CCCCN(C(=O)c1cc(-c2ccc(F)cc2)nc2ccccc12)c1c(N)n(CCCC)c(=O)[nH]c1=O | 1% | -4 | -1 | -13% | ? | /
COc1ccc(S(=O)(=O)N(C(=O)c2ccco2)c2cc3sc(=O)oc3c3ccccc23)cc1 | ? | -61* | -18 | -6% | -3% | -8%
Cc1cc(C)c2c(N)c(C(=O)Nc3c(C)n(C)n(-c4ccccc4)c3=O)sc2n1 | 1% | 0 | -2 | 4% | 2% | 0%
CCc1nnc(NC(=O)CSc2sc3c(O)cc(=O)[nH]c3c2C#N)s1 | ? | -84* | -6 | ? | ? | 3%
NC(=O)c1c(NC(=O)C2c3ccccc3Oc3ccccc32)sc2c1CCCCC2 | ? | -54* | -11 | -6% | 43% | 4%
Cc1nc(N2CCCCC2)sc1C(=O)c1cccc([N+](=O)[O-])c1 | 5% | -2 | 4 | 3% | -7% | /
O=c1c(Cc2ccccc2)c(O)nc2n1CCS2 | 1% | -55* | 5 | 2% | 1% | 4%
Cc1nc(N)sc1-c1csc(Nc2cccc(C(=O)O)c2)n1 | 2% | -52* | -3 | -9% | ? | -8%
